Source: the supplement of paper PMC6555819

Test system: VDR:RXRa (NR concentration 270 nM, RXRa partner concentration 90 nM)
Experiment: PBM binding z-score (relative to random genomic background probes); higher = stronger binding; sequences stand for … in GC…GCGATTGACAGCGTAGAATGAAGG
Procedure: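 Protein-binding microarray (Agilent 4x180K custom design, double-stranded 60-nt probes: 5' GC cap, 34-nt variable region, 24-nt constant primer region; full probe sequence given). Purified or IVT nuclear receptor:RXRα heterodimers (3:1 NR:RXRα, mostly 270:90 nM) or homodimers were incubated for 1 h in PBS with 2% milk and no ligand, then detected with Alexa488 antibodies. Fluorescence from o1-orientation probes (~5 replicates averaged) was converted to z-scores against 500 random hg19 background probes. Variable regions are seed direct-repeat (DR0–DR5) sites, all their single-nucleotide variants and half-site ablations.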

How did the PBM binding z-score turn out when TCTAGCGGGCCAGAGGGTCACTCAAGAGGTACGG was run?
The PBM binding z-score was 1.29.

How did the PBM binding z-score turn out when CTCGAATGGTCGTGCTCAGGTGAGTATACCAAAC was run?
Its PBM binding z-score is -0.155.

How did the PBM binding z-score turn out when CCTACTGGGCCATCAGGTCCTTGATATCAACGTT was run?
Its PBM binding z-score is -0.0448.

CGAACTAGGTCATTGACAGGACAGTGCATAGTAA was tested. Which PBM binding z-score did it give?
Its PBM binding z-score is 2.5.

Which PBM binding z-score does the source give for ATCTCTAGGTAAACTTCAGTGAAAGATCGATAGA here?
The PBM binding z-score was 0.36.

CCTGCTTGGTCAATGGTCAGCTAAAGCAGCTCGC was tested. Which PBM binding z-score did it give?
Its PBM binding z-score is -0.576.

Which PBM binding z-score does the source give for CCTTACGGGTCAAGGGTATAGCACGGGTGGTACG here?
The PBM binding z-score was 3.22.

With GCTCTTAGTTGAAAGGGCAACCGAATGATTCTCG as the sequence, how does the PBM binding z-score read?
Its PBM binding z-score is 0.445.

TAGCCTAGGTCGTGGGCCAGTATACCACGCGAAC was tested. Which PBM binding z-score did it give?
The PBM binding z-score was -0.199.

How did the PBM binding z-score turn out when ACAGACAGGTGACTGAAGGTAACTCAGCTGGACG was run?
The PBM binding z-score was -0.404.

Which PBM binding z-score does the source give for TCTGCTAGGTCAACGATGGTGAGCTAATCTGCTA here?
The PBM binding z-score was 1.15.

With CTACCAAGTTGAACAAGGTCGTTGATTACTATTC as the sequence, how does the PBM binding z-score read?
The PBM binding z-score was 5.18.

With CCTACTGGTCCATTCAGAGGTCATTGATCATATG as the sequence, how does the PBM binding z-score read?
The PBM binding z-score was 4.24.

For TGAGACAGGTGAAGGTAACTCAGGTACGCAGTCG, which PBM binding z-score is on record?
Its PBM binding z-score is -0.109.

How did the PBM binding z-score turn out when ACTATTAGTTGACTTAGAGCAACCGATACGACGC was run?
The PBM binding z-score was -0.14.

How did the PBM binding z-score turn out when CCTTACGGGTCACTGACTGGTTATAGCATTTGGA was run?
Its PBM binding z-score is 3.11.

Which PBM binding z-score does the source give for TATACAGGGGCAAAGGCCAGAGTACGAATGTCGA here?
The PBM binding z-score was 1.03.

For CCTACTGGACCATCAGGTCATTGATATCAACGTT, which PBM binding z-score is on record?
Its PBM binding z-score is 2.24.

How did the PBM binding z-score turn out when ACTTACGGGTCAACGAGGTTATAGCTCGCGTATA was run?
Its PBM binding z-score is 7.8.

How did the PBM binding z-score turn out when TGTCAAAGATCAAAGGTAACGTAAGTATCCACAC was run?
The PBM binding z-score was 0.973.

How did the PBM binding z-score turn out when CCTACTGGGCCAAAAGGGTCATTGATGCCGATAA was run?
The PBM binding z-score was 4.44.

TCTCGGAGAACACGAAAGGTCAGAGCTCGACATC was tested. Which PBM binding z-score did it give?
The PBM binding z-score was 2.22.

For ACTCAAAGTTCATCTAGGTAACGTAAGATATGCT, which PBM binding z-score is on record?
The PBM binding z-score was 4.98.

With GCAGAAAGGTGAAACGCAGGTAACTCAGGGTGGC as the sequence, how does the PBM binding z-score read?
Its PBM binding z-score is 0.145.

With CGTCCAAGGTCAAAGGTCAGTGATGAGATGACGG as the sequence, how does the PBM binding z-score read?
Its PBM binding z-score is 6.62.

Which PBM binding z-score does the source give for TCTATTAGTTGATTGGGGCAACCGAAACAGCGGA here?
Its PBM binding z-score is 0.952.

For GCTGCTAGGTCAGGTTGGTCAGTTAACGGGTACG, which PBM binding z-score is on record?
The PBM binding z-score was 1.02.

For GGAACGAGGGCAAAGTTGATGGCATCTGTCGACG, which PBM binding z-score is on record?
Its PBM binding z-score is 1.51.

How did the PBM binding z-score turn out when AGAACGAGGGCACGCTGAGTTGATTGCAGAGTAG was run?
The PBM binding z-score was 2.04.

For CTCGAAAGCTCGTGCTCAGGTGAGTATACCAAAC, which PBM binding z-score is on record?
The PBM binding z-score was -0.8.

ATCGAAAGGCCGAAGGTGAGTATACCCACCCGAA was tested. Which PBM binding z-score did it give?
Its PBM binding z-score is -0.338.

With ATATGTAGGTTATCGGATCATTCAGTTTGCGCAT as the sequence, how does the PBM binding z-score read?
The PBM binding z-score was 1.58.

Which PBM binding z-score does the source give for TCGAGTAGGTTACCAATGGGGCATCCAGCTTTCT here?
The PBM binding z-score was -0.0688.

Which PBM binding z-score does the source give for TTGCCTAGGTCATGCGGGCCAGTATAGTGTCGGC here?
Its PBM binding z-score is 2.8.

How did the PBM binding z-score turn out when AGAATGAGGTTATACGTAGATCAAGGAAGAAAGT was run?
Its PBM binding z-score is 1.33.

How did the PBM binding z-score turn out when CCTGCTAGGTCATGGTCAGCTAGTCTACAGTATG was run?
The PBM binding z-score was 1.65.

How did the PBM binding z-score turn out when GGACCGAGGGCAAGTTGATAGCAGAGTTTGATGG was run?
The PBM binding z-score was 0.844.

GCAACTGGGGCATCAGCAGGTTACCATAACTTAA was tested. Which PBM binding z-score did it give?
Its PBM binding z-score is -0.109.

How did the PBM binding z-score turn out when CTCGAAAGGTGGGTTGAGGTGAGTATACGGATAA was run?
The PBM binding z-score was 0.817.

ACTATTAGTTGAGACGAGAGCAACCGATAGGTTG was tested. Which PBM binding z-score did it give?
Its PBM binding z-score is 0.00985.
